For 14 molecules, inhibition and nuclei count results are on record in PubChem BioAssay.

SMILES strings stand for the structures. Activity calls are given as the source filed them.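 How the source made its calls: active means visually confirmed hit in the image check and inhibition above 20%; inconclusive means visually confirmed hit but inhibition not above 20%; inactive means no visual hit in the image check.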

As usually defined, the inhibition is the relative decrease from the control value, in per cent.

The nature of the assay: inhibitors of E-selectin induction by TNFa, primary screen, imaging, HUVEC, immunofluorescence, MLSMR starter and 10KST1 sets (AID 487).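 On inhibition: signal is fraction of cell area covered by stained E-selectin grains.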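 On nuclei count: 100% = median nuclei count of all wells on the same plate.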 The conditions noted are these: HUVEC TNFalpha-induced E-selectin immunofluorescence imaging, at 2 µM; inhibition: stronger effect = higher value; nuclei count: measured here: cell number, toxicity.
For `O=C(c1ccccc1F)N1CCC(N2CCCCCC2)CC1`, the inhibition is -138% (inactive) and the nuclei count worked out at 95.6%.
The matching figures for `CCOc1ccc(CCNC(=O)C(O)c2ccccc2)cc1` (stereo not drawn): 18.6% (inactive) and 150%.
On the same counts, the results for `CCN(CC)CCN1C(=O)C(=O)/C(=C(/O)c2ccc(C)cc2)C1c1cccnc1` (stereo not drawn) are -20.8% (inactive) and 113%.
For `C=CCOC(=O)C1=C(C)NC(SCC(=O)N(CC)CC)=C(C#N)C1c1ccco1` (stereo not drawn), the nuclei count stood at 153% and the inhibition is -137% (inactive).
The matching figures for `CCOC(=O)CSc1nc(N)c(C#N)c(-c2ccc(OC)cc2)c1C#N`: 127% and -88.5% (inactive).
The matching figures for `COc1ccc(OC)c(NC(=O)CSC2=C(C#N)C(c3ccco3)C3=C(CCCC3=O)N2)c1` (stereo not drawn): 141% and -37.1% (inactive).
For the molecule `CCCOc1ccc(N2C(=O)CC(N(Cc3ccc(S(N)(=O)=O)cc3)C(=O)CC)C2=O)cc1` (stereo not drawn), the inhibition is -308% (inactive) and the nuclei count stood at 184%.
The matching figures for `Cc1ccc2[nH]c3c(c2c1)CCCC3C(N)=O` (stereo not drawn): -103% (inactive) and 183%.
On the same counts, the results for `COc1ccc(C=NCCC2(O)CC(C)N(C)CC2C)cc1` (stereo not drawn) are -85.1% (inactive) and 131%.
For the molecule `CC(C)(C)C1CCC2(CC1)C(C#N)=C(SCC(=O)Nc1ccccc1)NC(=O)C2C#N` (stereo not drawn), the nuclei count was 85.7% and the inhibition is -138% (inactive).
On the same counts, the results for `CC1(C)Cc2c(C#N)c(NCCc3ccccc3)nc(-c3ccco3)c2CO1` are 184% and -33.8% (inactive).
For the molecule `CCOC(=O)c1cc2cc(OC)ccc2[nH]1`, the nuclei count amounted to 87.4% and the inhibition is -44.6% (inactive).
On to `COC(=O)CSC1=C(C#N)C(=O)NC2(CCCCC2)S1`, for which the inhibition was -35.3% (inactive) and the nuclei count came out at 154%.
The matching figures for `CCOC(=O)CC1=C(C(=O)OCC)C(c2ccc(OC)c(OC)c2)C(C#N)=C(N)O1` (stereo not drawn): -157% (inactive) and 163%.
